The structures appear in SMILES notation. Results filed as inconclusive are left out. The source made the active and inactive calls. Calls follow the shape of the dose curve; as a rule, active = well fitted inhibition curve with a large enough effect; inconclusive = small, poorly fitted or top-dose-only effect; inactive = no such curve, though single readings can be large or run the other way.
% is scaled to controls: 0 for no effect and ±100 for the full control effect; potency is read from the fitted curve at half-maximal effect.

This assay in a line: Primary qHTS for inhibitors of nuclear receptor binding SET domain protein 2 (NSD2) in an RCH-ACV wild type WT cells (2C) (AID 1645877). Also: nearly all actives have a fitted effect of over 70% in size. The note with it: RCH-ACV (leukaemia line) NSD2 WT (2C) viability, CellTiter-Glo, 72 h; series mostly up to 44.9 µM; activity change, negative = cell killing: at the top concentration.
For the compound `CCOc1ccc(Cc2cc([C@@H]3O[C@H](CO)[C@@H](O)[C@H](O)[C@H]3O)ccc2Cl)cc1`, the “activity change, negative = cell killing” value is -7.58% (inactive).
For the compound `COC(=O)[C@H]1[C@@H](O)[C@@]2(O)c3c(OC)cc(O[C@@H]4O[C@@H]([C@@H](O)CO)CO[C@H]4OC)cc3O[C@@]2(c2ccc(OC)cc2)[C@@H]1c1ccccc1`, the Potency was 2950 nM (active).
On the same count and under the same terms, with `O=C(NCc1ccc(S(=O)(=O)c2cccc(C(F)(F)F)c2)cc1)c1cnc2[nH]ncc2c1` the figure was 26.3 nM (active).
Turning to `COC[C@@H](c1ccc(C(F)(F)F)cc1)N1CCN(C2(C)CCN(C(=O)c3c(C)ncnc3C)CC2)C[C@@H]1C`, the “activity change, negative = cell killing” value was -22.9% (inactive).
Consider `Cc1c(F)cccc1NC(=O)Nc1ccc(Cl)c(S(=O)(=O)[C@H]2CCCNC2)c1O`, for which the result was inactive.
As for `Cc1ccc(-c2nc(N)nc3c2nnn3Cc2cccc(CO[C@H]3CCOC3)n2)o1`, the “activity change, negative = cell killing” value was -13.8% (inactive).
Take `CCNC(=O)Nc1ccc(Oc2ncnc(N)c2/C=N/OC)cc1Cl`: the Potency is 16600 nM (active).
In the case of `COc1cccc(-c2c(C)n(Cc3c(F)cccc3C(F)(F)F)c(=O)n(C[C@H](NCCCC(=O)O)c3ccccc3)c2=O)c1F`, the Potency result was “inactive”.
On the same count and under the same terms, with `C=CC(=O)N1CCC(CNc2ncnc(N)c2-c2ccc(Oc3ccccc3)cc2)CC1` the figure was 5900 nM (active); with `O=C1CC[C@H](N2Cc3c(OCc4ccc(CN5CCOCC5)cc4)cccc3C2=O)C(=O)N1`, 33.2 nM (active).
Consider `C[C@@H]1C(=O)OC2[C@H](O)[C@]34[C@H]5C[C@@H](C(C)(C)C)[C@]36[C@@H](OC(=O)[C@@H]6O)O[C@@]4(C(=O)O5)[C@]21O` (stereo not given in full), for which the “activity change, negative = cell killing” value is 4.55% (inactive).
Turning to `O=C(Nc1nccs1)C(c1cc(F)ccc1O)N1Cc2ccccc2C1=O` (stereo not given), the “activity change, negative = cell killing” value was 8.39% (inactive).
As to `C=CC(=O)N1CCC[C@H](n2c(=O)n(-c3ccc(Oc4ccccc4)cc3)c3c(N)ncnc32)C1`, the Potency is 2090 nM (active).
Still for that read-out and setting: with `COc1cc(C(=O)NC(N)=Nc2ccc(C)c(NC(=O)c3ccc(-c4ccccc4)cc3)c2)cc(OC)c1OC` the figure was 11800 nM (active); with `COC(=O)C1=C(C)NC(c2ncc(F)cc2F)=N[C@H]1c1ccc(F)cc1Cl`, 13200 nM (active).
In the case of `COc1ccc(COc2ccc(Cc3cnc(N)nc3N)cc2OC)cc1`, the “activity change, negative = cell killing” value is -32.4% (inactive).
On to `CC1(C)C(N(O)C(=O)Nc2ccc(Cl)cc2)N(c2ccc(Cl)cc2)C(=O)N1CC(=O)N/N=C/C=C/c1ccc([N+](=O)[O-])o1` (stereo not given), for which the Potency is 8330 nM (active).
With `Cc1cc(-c2cnn3c(NCC4CC(C)(O)C4)cc(Oc4cccnc4)nc23)ccc1C(=O)NC1CC1` (stereo not given), the Potency was 132 nM (active).
As for `Cn1c(-c2ccccc2C(F)(F)F)nnc1C12CCC(c3noc(C4CC(F)(F)C4)n3)(CC1)CC2`, the “activity change, negative = cell killing” value was -0.266% (inactive).
With `C[C@]12CC[C@H](O)CC1=CC[C@@H]1[C@@H]2CC[C@]2(C)C(c3cccnc3)=CC[C@@H]12`, the “outcome” value was “inactive [at 17.3 µM]”.
In the case of `Cc1cc(C)cc(Oc2ccc(CNC(=O)[C@H](C)N)cc2C)c1`, the Potency was 18600 nM (active).
Take `Cn1cc(-c2nc(N[C@@H]3CCCC[C@@H]3N)c(F)c3c2C(=O)NC3)cn1`: the Potency was 590 nM (active).
Consider `CC[C@@]1(O)C(=O)OCc2c1cc1n(c2=O)Cc2c-1nc1ccccc1c2CCNC(C)C`, for which the Potency was 2.6 nM (active).
Take `c1ccc(CNCc2ccc(CN3CCCNCCNCCCNCC3)cc2)nc1`: the “activity change, negative = cell killing” value was -18.9% (inactive).
`CN1C(=O)N[C@H](Cc2c[nH]c3c(Cl)cccc23)C1=O`: the “activity change, negative = cell killing” value was -18.2% (inactive).
For `Cc1ccc(NS(=O)(=O)c2ccc3c(c2)C2C=CCC2C(c2ccc(C(=O)O)cc2)N3)cc1C` (stereo not given), the “activity change, negative = cell killing” value is -0.86% (inactive).
On to `O=C(Nc1ccccc1)Nc1ccc(-c2ccc(C(=O)[C@@H]3CCC[C@H]3C(=O)O)cc2)cc1`, for which the “activity change, negative = cell killing” value was -17.3% (inactive).
Regarding `CCS(=O)(=O)c1ccc2oc(-c3ccc4ccccc4c3)nc2c1`, the compound was called inactive.
Consider `C[C@]12CCC3=C4CCC(=O)C=C4CC[C@H]3[C@@H]1CC[C@@]2(O)CC#N`, for which the “activity change, negative = cell killing” value was -10.9% (inactive).
For `CC(C)=CCC[C@](C)(O[C@@H]1O[C@H](CO[C@@H]2O[C@H](CO)[C@@H](O)[C@H](O)[C@H]2O)[C@@H](O)[C@H](O)[C@H]1O)[C@H]1CC[C@]2(C)[C@@H]1[C@H](O)C[C@@H]1[C@@]3(C)CC[C@H](O[C@@H]4O[C@H](CO)[C@@H](O)[C@H](O)[C@H]4O[C@@H]4O[C@H](CO)[C@@H](O)[C@H](O)[C@H]4O)C(C)(C)[C@@H]3CC[C@]12C`, the “outcome” value was “inactive [at 17.3 µM]”.
Take `N=C1S/C(=C\c2ccc(-c3ccc4c(c3)C(=O)NC4=O)o2)C(=O)N1c1ccc(Br)cc1`: the “activity change, negative = cell killing” value is -0.733% [at 17.3 µM] (inactive).
As for `O=C(/C=C\n1cnc(-c2cc(C(F)(F)F)cc(C(F)(F)F)c2)n1)NNc1ccccn1`, the Potency is 3320 nM (active).
As for `C=CC(=O)Nc1cccc(Oc2nc(Nc3ccc(N4CCN(C)CC4)c(F)c3)nc3[nH]ccc23)c1`, the Potency was 1320 nM (active).
Turning to `O=S(=O)(Nc1ccc(-c2cccnc2)c2cccnc12)c1cccc(C(F)(F)F)c1`, the Potency is 7420 nM (active).
The same measure, in the same setting: next, `CC(C)n1ncnc1-c1cn2c(n1)-c1ccc(O[C@@H](C)C(N)=O)cc1OCC2`: 934 nM (active).
As to `COc1ccc2[nH]c3c(c2c1)CCN[C@]31CS[C@@H]2c3c(OC(C)=O)c(C)c4c(c3[C@H](COC1=O)N1[C@@H]2[C@H]2c3c(cc(C)c(OC)c3O)C[C@@H]([C@@H]1O)N2C)OCO4`, the Potency was 1.7 nM (active).
For the compound `COc1cc([C@@H]2c3cc4c(cc3[C@@H](O[C@@H]3O[C@@H]5CO[C@@H](c6cccs6)O[C@H]5[C@H](O)[C@H]3O)[C@H]3COC(=O)[C@H]23)OCO4)cc(OC)c1O`, the Potency is 23.5 nM (active).
`C=C1CCC[C@]2(C)C=C3OC(=O)C(C)=C3C[C@@H]12`: the “activity change, negative = cell killing” value is -0.953% (inactive).
As for `COc1cc(C)[nH]c(=O)c1CN1CCc2c(Cl)cc([C@H](OC)C3COC3)c(Cl)c2C1=O`, the “activity change, negative = cell killing” value is -9.17% (inactive).
As to `CC1=NN(c2ccc(C(=O)O)cc2)C(=O)/C1=C/c1ccc(-c2cc(C)c(C)cc2[N+](=O)[O-])o1`, the result was inactive.
